Measurements as given in PubChem BioAssay (Tox21).
Inconclusive results are not listed. Entries that show only a call come without a potency. Calls of active or inactive are those of the source. Unless noted, calls follow the shape of the dose curve; as a rule, active = well fitted curve in the direction sought with a large enough effect in the repeat runs; inconclusive = weak or mixed curves; inactive = no such curve, though single readings can be large; an effect the other way counts as inactive or inconclusive.

How the values were obtained:
[1] = qHTS assay to identify small molecule antagonists of the estrogen receptor alpha (ER-alpha) signaling pathway using the BG1 cell line in the presence of 0.1 nM 17-beta-estradiol - cell viability counter screen (AID 1259241); also: nearly all actives have a fitted effect of over 40% in size; also: potency is read from the fitted curve at half-maximal effect
Method in brief: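 The cell line endogenously expresses full-length ER-alpha and carries four EREs driving luciferase. Cells are cultured 5 days hormone-free, treated 22 hr with compounds and 0.1 nM estradiol, then viability is read by fluorescence.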

[2] = qHTS assay to identify small molecule antagonists of the androgen receptor (AR) signaling pathway using the MDA cell line in the presence of 0.5 nM R1881 - cell viability counter screen (AID 1259242); also: nearly all actives have a fitted effect of over 45% in size
Method in brief: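 Live-cell protease fluorescence, CellTiter-Fluor, 30 min at 37C. Cells: MDA-kb2, 3,000/well, preincubated 5 hr. Compounds plus 0.5 nM R1881 final, 16 hr, 37C, 0% CO2.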

[3] = molecular target: Androgen receptor (Homo sapiens) (UniProt P10275); test: qHTS assay to identify small molecule antagonists of the androgen receptor (AR) signaling pathway using the MDA cell line in the presence of 0.5 nM R1881 (AID 1259243); also: nearly all actives have a fitted effect of over 50% in size; also: potency is read from the fitted curve at half-maximal effect
Method in brief: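 MDA-kb2, MMTV-luc (AR/GR elements); 3,000 cells/well; cpd + 0.5 nM R1881 final; 16 hr 37C, 0% CO2; ONE-Glo 30 min RT; luminescence.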

[4] = qHTS assay to identify small molecule HDAC inhibitors (AID 1259364);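 also: wild-type HCT-116 cells with endogenous class I/II HDAC activity; top concentration of the series differs between compounds; nearly all actives have a fitted effect of over 45% in size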
Method in brief: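 HCT-116 (wild type), 1,500 cells/well, overnight; compound 2 hr 37C 5% CO2; HDAC-Glo I/II reagent 30 min RT; luminescence readout.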

[5] = qHTS assay to identify small molecule HDAC inhibitors - cell viability counter screen (AID 1259365); also: series mostly up to about 92 µM; nearly all actives have a fitted effect of over 50% in size
Method in brief: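 Viability readout: CellTiter-Glo luminescence. Wild-type HCT-116 cells, 2hr compound treatment following overnight attachment at 37 C.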

[6] = qHTS assay to identify small molecule agonists of the sonic hedgehog signaling (Shh) pathway - cell viability counter screen (AID 1259366); also: nearly all actives have a fitted effect of over 50% in size
Method in brief: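 Viability measured fluorometrically (CellTiter-Fluor, 1hr, 37C) in 3T3 Gli1-Luc reporter cells after 23hr compound exposure within a 24hr incubation at 37C/5% CO2.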

[7] = qHTS assay to identify small molecule antagonists of the sonic hedgehog signaling (Shh) pathway - cell viability counter screen (AID 1259367); also: nearly all actives have a fitted effect of over 55% in size
Method in brief: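 Fluorescence read-out (CellTiter-Fluor, 1 hr at 37C) taken after 23 hr compound treatment of 3T3 Gli1-Luc cells stimulated with conditioned medium. Cells were seeded at 2,000 per well and pre-incubated 4 hr.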

[8] = molecular target: Estrogen receptor beta (Homo sapiens) (UniProt Q92731); test: qHTS assay to identify small molecule agonists of the estrogen receptor beta (ER-beta) signaling pathway (AID 1259377; active = well fitted activation curve with a large enough effect in the signal ratio in the repeat runs, not every such curve was filed as active; the % refers to the signal ratio)
Method in brief: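 A UAS-controlled beta-lactamase reporter in ER-beta-UAS-bla HEK293T cells reports receptor activation. Compounds act for 16 hr at 37C in 2% charcoal-stripped serum, and a FRET substrate is read by fluorescence after 2 hours.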

[9] = molecular target: Estrogen receptor beta (Homo sapiens) (UniProt Q92731); test: qHTS assay to identify small molecule antagonists of the estrogen receptor beta (ER-beta) signaling pathway (AID 1259378; active = well fitted inhibition curve with a large enough effect in the signal ratio in the repeat runs, not every such curve was filed as active; the % refers to the signal ratio)
Method in brief: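 ER-beta-UAS-bla HEK293T cells in 2% charcoal-stripped FBS medium treated with compound plus 1nM final 17-beta-estradiol for 16 hr at 37C. Beta-lactamase reporter read by FRET substrate fluorescence after 2 hours at room temperature.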

[10] = qHTS assay to identify small molecule agonists of the androgen receptor (AR) signaling pathway in the presence of an antagonist - cell viability counter screen (AID 1259379);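 also: MDA-kb2 human breast cancer cells carrying an MMTV luciferase reporter; series mostly up to about 92 µM; nearly all actives have a fitted effect of over 25% in size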
Method in brief: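 Viability counter screen: CellTiter-Fluor fluorescence, measured in the same wells as the luciferase read-out. MDA-kb2 cells, 3,000/well, with nilutamide at 3.0uM final and compounds at 15 concentrations, 16 hr at 37C, 0% CO2.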

[11] = qHTS assay to identify small molecule agonists of the estrogen receptor beta (ER-beta) signaling pathway - cell viability counter screen (AID 1259380); also: nearly all actives have a fitted effect of over 30% in size; also: potency is read from the fitted curve at half-maximal effect
Method in brief: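 Luminescence read-out (CellTiter-Glo, 30 min, room temp) taken in the same wells as the beta-lactamase reporter assay; ER-beta-UAS-bla HEK293T cells exposed to DMSO-dissolved compounds for 16 hr at 37C in 2% charcoal-stripped FBS medium.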

[12] = molecular target: Androgen receptor (Homo sapiens) (UniProt P10275); test: qHTS assay to identify small molecule agonists of the androgen receptor (AR) signaling pathway in the presence of an antagonist (AID 1259381; calls by dose curve; also: nearly all actives have a fitted effect of over 15% in size; also: potency is read from the fitted curve at half-maximal effect)
Method in brief: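 Luciferase read-out (ONE-Glo, 30min room temperature) in MDA-kb2 MMTV-reporter cells; agonist mode run in presence of AR antagonist nilutamide, 3.0uM final. Compounds tested as 15-point series, 16hr exposure at 37C, 0% CO2.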

[13] = qHTS assay to identify small molecule agonists or antagonists of the thyroid stimulating hormone receptor (TSHR) signaling pathway - wild type cell line counter screen (AID 1259384; calls by dose curve)
Method in brief: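 Wild-type Hek293 cells, 800/well, 18 h at 37C, then compound with Ro20-1724 for 30 min RT. cAMP by HTRF (cAMP-d2/anti-cAMP cryptate), 1 h RT, fluorescence read. 15 concentrations, triplicates.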

[14] = molecular target: Thyrotropin receptor (Homo sapiens) (UniProt P16473); test: qHTS assay to identify small molecule antagonists of the thyroid stimulating hormone receptor (TSHR) signaling pathway (AID 1259385; calls by dose curve; also: nearly all actives have a fitted effect of over 20% in size)
Method in brief: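 TSHR-HEK293 cells (800/well) plated 18 h, then compounds with Ro20-1724 and TSH at 1.5 ng/mL final, 30 min at room temperature. cAMP quantified by HTRF (cAMP-d2/anti-cAMP-cryptate, 1 h); 15 concentrations in triplicate.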

[15] = qHTS assay to identify small molecule phospholipidosis (PLD) inducers (AID 1259344; active = well fitted curve in the direction sought with a large enough effect; an effect the other way counts as inactive or inconclusive)
Method in brief: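 Read-out is LipidTOX Red fluorescence (ex 595/em 615) imaged in HepG2 cells after 24 h compound exposure at 37 C, with Hoechst nuclear counterstain (ex 352/em 461) allowing per-cell normalisation.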

[16] = qHTS assay to identify small molecule agonists of the sonic hedgehog signaling (Shh) pathway (AID 1259368; calls by dose curve;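 also: NIH/3T3-derived 3T3Gli1-Luc cells carrying a stable Gli1-driven firefly luciferase reporter; series mostly up to about 92 µM; nearly all actives have a fitted effect of over 15% in size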)
Method in brief: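 Read-out: firefly luciferase luminescence from a Gli1 response element reporter stably integrated in NIH/3T3-derived 3T3Gli1-Luc cells, measured 30 min at room temperature after reagent addition. Compound exposure lasted 24 hr at 37 C, 5% CO2.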

[17] = qHTS assay to identify small molecule antagonists of the estrogen receptor beta (ER-beta) signaling pathway - cell viability counter screen (AID 1259382); also: series mostly up to about 92 µM; nearly all actives have a fitted effect of over 55% in size
Method in brief: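 Luminescent ATP read-out (CellTiter-Glo, 30 min, RT) taken in the same wells as the bla reporter assay. HEK293T ER-beta-UAS-bla cells in 2% charcoal-stripped FBS were exposed to compounds with 1nM E2 for 16 hr at 37C.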

[18] = molecular target: Estrogen receptor (Homo sapiens) (UniProt P03372); test: qHTS assay to identify small molecule agonists of the estrogen receptor alpha (ER-alpha) signaling pathway in the presence of an antagonist (AID 1259383; calls by dose curve; also: top concentration of the series differs between compounds; nearly all actives have a fitted effect of over 15% in size)
Method in brief: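 Luciferase luminescence (ONE-Glo, 30min at room temperature) measured in VM7Luc4E2 cells after 22hr compound exposure at 15 concentrations, with 10.0nM ICI-182,780 final present; cells express endogenous ER-alpha and carry four EREs upstream of luciferase.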

[19] = qHTS assay to identify small molecule antagonists of the sonic hedgehog signaling (Shh) pathway (AID 1259369; calls by dose curve; also: nearly all actives have a fitted effect of over 45% in size; also: potency is read from the fitted curve at half-maximal effect)
Method in brief: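 Luminescence readout: firefly Luc under Gli1 response element in 3T3Gli1-Luc cells (NIH/3T3 clone). Antagonist mode, stimulation by conditioned medium; compound exposure 24hr at 37 C, 5% CO2.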

[20] = molecular target: Estrogen receptor (Homo sapiens) (UniProt P03372); test: qHTS assay to identify small molecule antagonists of the estrogen receptor alpha (ER-alpha) signaling pathway using the BG1 cell line in the presence of 0.1 nM 17-beta-estradiol (AID 1259244); also: nearly all actives have a fitted effect of over 50% in size; also: potency is read from the fitted curve at half-maximal effect
Method in brief: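 Luminescence after ONE-Glo (30 min, room temperature) measured ERE-luciferase activity in VM7Luc4E2 cells treated 22 h with compound and 0.1 nM final 17beta-estradiol as stimulator.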

Chain of Androgen receptor (Homo sapiens) (P10275 whole entry, looked up): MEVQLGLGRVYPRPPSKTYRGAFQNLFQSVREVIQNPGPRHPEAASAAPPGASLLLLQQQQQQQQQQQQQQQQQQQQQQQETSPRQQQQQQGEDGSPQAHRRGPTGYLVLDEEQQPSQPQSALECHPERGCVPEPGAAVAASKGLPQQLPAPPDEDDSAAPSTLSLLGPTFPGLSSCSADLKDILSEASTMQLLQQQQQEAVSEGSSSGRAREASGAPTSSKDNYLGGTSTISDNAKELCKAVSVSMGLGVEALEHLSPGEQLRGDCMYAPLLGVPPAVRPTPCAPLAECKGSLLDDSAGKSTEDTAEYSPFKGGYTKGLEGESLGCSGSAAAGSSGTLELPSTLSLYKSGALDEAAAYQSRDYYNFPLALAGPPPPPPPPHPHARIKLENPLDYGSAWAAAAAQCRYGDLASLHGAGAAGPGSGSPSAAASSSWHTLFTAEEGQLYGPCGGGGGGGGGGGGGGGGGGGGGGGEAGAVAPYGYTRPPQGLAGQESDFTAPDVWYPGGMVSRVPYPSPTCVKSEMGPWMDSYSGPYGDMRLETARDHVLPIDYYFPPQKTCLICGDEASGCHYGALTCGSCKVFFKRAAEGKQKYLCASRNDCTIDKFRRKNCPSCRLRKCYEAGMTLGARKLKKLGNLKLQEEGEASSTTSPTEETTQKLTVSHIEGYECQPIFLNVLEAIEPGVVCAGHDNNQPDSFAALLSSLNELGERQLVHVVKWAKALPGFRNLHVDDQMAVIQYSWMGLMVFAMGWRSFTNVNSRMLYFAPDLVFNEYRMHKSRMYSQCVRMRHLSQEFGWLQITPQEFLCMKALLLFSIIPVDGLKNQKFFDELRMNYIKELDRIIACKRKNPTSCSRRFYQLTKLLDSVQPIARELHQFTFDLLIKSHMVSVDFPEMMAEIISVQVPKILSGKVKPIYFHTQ
Chain of Thyrotropin receptor (Homo sapiens) (P16473 whole entry, looked up): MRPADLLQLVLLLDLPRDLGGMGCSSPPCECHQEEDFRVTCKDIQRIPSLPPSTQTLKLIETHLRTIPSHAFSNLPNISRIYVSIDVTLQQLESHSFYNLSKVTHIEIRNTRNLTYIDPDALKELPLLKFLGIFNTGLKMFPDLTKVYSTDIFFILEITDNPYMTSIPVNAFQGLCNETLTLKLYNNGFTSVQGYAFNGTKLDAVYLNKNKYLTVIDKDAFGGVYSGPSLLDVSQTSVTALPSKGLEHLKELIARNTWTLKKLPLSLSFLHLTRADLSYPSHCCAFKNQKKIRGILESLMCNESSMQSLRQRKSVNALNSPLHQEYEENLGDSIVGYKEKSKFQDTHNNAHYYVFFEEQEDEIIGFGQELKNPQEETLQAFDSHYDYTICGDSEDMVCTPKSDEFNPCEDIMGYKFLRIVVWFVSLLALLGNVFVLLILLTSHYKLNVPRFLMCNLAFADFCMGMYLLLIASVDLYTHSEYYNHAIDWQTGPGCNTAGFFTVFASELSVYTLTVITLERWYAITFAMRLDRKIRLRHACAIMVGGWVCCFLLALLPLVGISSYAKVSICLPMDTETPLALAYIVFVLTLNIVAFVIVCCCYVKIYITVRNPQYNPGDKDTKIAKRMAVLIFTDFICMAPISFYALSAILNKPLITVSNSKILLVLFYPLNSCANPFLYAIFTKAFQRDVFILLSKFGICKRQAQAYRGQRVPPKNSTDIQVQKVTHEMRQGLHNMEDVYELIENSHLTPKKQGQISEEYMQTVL
Chain of Estrogen receptor beta (Homo sapiens) (Q92731 whole entry, looked up): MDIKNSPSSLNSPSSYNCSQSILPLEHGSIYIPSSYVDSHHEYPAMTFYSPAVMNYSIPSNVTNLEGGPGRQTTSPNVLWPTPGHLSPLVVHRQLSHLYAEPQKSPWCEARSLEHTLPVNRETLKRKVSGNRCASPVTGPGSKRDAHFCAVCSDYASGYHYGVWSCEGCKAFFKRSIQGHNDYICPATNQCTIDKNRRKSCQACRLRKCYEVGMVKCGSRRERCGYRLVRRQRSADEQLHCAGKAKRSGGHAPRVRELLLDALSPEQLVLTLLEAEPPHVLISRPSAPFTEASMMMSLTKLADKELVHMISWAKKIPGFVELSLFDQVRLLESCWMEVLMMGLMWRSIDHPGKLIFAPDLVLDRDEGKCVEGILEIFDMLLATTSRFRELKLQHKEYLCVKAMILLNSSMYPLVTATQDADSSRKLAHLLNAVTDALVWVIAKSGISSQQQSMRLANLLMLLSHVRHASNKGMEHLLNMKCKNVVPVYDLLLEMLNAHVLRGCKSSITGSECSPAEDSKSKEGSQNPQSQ
Chain of Estrogen receptor (Homo sapiens) (P03372 whole entry, looked up): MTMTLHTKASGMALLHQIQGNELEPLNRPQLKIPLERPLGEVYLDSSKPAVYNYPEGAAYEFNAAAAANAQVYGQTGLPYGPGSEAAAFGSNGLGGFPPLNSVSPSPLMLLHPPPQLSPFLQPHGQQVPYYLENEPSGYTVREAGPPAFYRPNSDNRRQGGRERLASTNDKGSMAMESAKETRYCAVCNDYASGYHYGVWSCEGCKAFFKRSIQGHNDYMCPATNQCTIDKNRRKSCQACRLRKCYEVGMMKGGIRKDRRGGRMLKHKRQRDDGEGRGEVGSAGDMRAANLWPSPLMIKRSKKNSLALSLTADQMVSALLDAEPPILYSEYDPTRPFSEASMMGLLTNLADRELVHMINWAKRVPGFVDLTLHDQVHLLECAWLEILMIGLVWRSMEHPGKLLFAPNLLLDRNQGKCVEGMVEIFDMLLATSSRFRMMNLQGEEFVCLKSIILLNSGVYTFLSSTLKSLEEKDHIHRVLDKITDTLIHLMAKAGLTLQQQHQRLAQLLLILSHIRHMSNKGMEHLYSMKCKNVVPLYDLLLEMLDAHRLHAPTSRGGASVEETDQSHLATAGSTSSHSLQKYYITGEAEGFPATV

Row | Compound | Potency [1] | Potency [2] | Potency [3] | Potency [4] | Potency [5] | Potency [6] | Potency [7] | Potency [8] | Potency [9] | Potency [10] | Potency [11] | Potency [12] | Potency [13] | Potency [14] | Potency [15] | Potency [16] | Potency [17] | Potency [18] | Potency [19] | Potency [20]
1 | C1=CCC2CC=CC2C1 (centres undefined) | inactive | inactive | inactive | inactive | inactive | inactive | inactive | inactive | inactive | inactive | inactive | inactive | inactive | inactive | – | – | – | – | – | –
2 | COC(=O)C1=C(C)NC(C)=C(C(=O)OC(C)(C)CN(C)CCC(c2ccccc2)c2ccccc2)C1c1cccc([N+](=O)[O-])c1 (centres undefined) | inactive | inactive | 26.6 µM (active) | inactive | – | inactive | inactive | inactive | – | – | inactive | inactive | inactive | inactive | inactive | inactive | inactive | inactive | – | –
3 | CCCCCCCC(=O)OCCCCCC | inactive | inactive | inactive | inactive | inactive | inactive | inactive | inactive | – | inactive | inactive | inactive | inactive | inactive | – | inactive | – | – | inactive | –
4 | CCCCOCCOC(=O)c1cccnc1 | inactive | inactive | inactive | inactive | inactive | inactive | inactive | inactive | inactive | inactive | inactive | inactive | inactive | inactive | – | inactive | inactive | – | inactive | inactive
5 | Nc1cccc2c(N)cccc12 | 27.3 µM (active) | inactive | inactive | inactive | inactive | – | – | – | – | inactive | 4.86 µM (active) | 54.5 µM (active) | – | – | inactive | inactive | – | – | 5.45 µM (active) | 20.5 µM (active)
6 | CC(=O)OCC(C)C | inactive | inactive | inactive | inactive | – | – | inactive | inactive | inactive | inactive | – | inactive | – | – | – | inactive | inactive | inactive | inactive | inactive
7 | O=C(O)CNC(=O)c1ccccc1I | inactive | inactive | – | inactive | inactive | inactive | inactive | inactive | – | inactive | inactive | – | inactive | inactive | inactive | inactive | inactive | inactive | inactive | inactive
8 | O=C1CC[C@@H](C(=O)O)N1 | inactive | inactive | inactive | inactive | inactive | inactive | – | inactive | inactive | inactive | inactive | inactive | inactive | inactive | inactive | inactive | inactive | – | inactive | –
9 | CC(C)(C)C(O)/C=C/c1ccc2c(c1)OCO2 (centres undefined) | inactive | inactive | – | inactive | inactive | inactive | inactive | inactive | – | inactive | inactive | – | inactive | inactive | inactive | – | inactive | inactive | inactive | inactive
10 | O=C(NC(Cc1cc(=O)[nH]c2ccccc12)C(=O)O)c1ccc(Cl)cc1 (centres undefined) | inactive | inactive | – | inactive | inactive | inactive | inactive | – | – | inactive | – | – | inactive | inactive | inactive | inactive | inactive | inactive | inactive | inactive
11 | CNC1CCCN(c2c(F)cc3c(=O)c(C(=O)O)cn(C4CC4)c3c2OC)C1 (centres undefined) | inactive | inactive | – | inactive | inactive | inactive | inactive | inactive | inactive | inactive | inactive | – | inactive | inactive | inactive | inactive | – | inactive | inactive | inactive
12 | O=C(O)/C=C/c1ccc(O)c(O)c1 | inactive | inactive | inactive | inactive | – | inactive | inactive | – | – | inactive | inactive | inactive | – | inactive | – | inactive | inactive | – | inactive | –
13 | CCC(CO)(CO)CO | inactive | inactive | inactive | inactive | inactive | inactive | inactive | inactive | inactive | inactive | inactive | inactive | inactive | inactive | – | inactive | inactive | inactive | inactive | inactive
14 | Cc1oc(=O)oc1COC(=O)[C@@H]1N2C(=O)[C@@H](NC(=O)[C@H](N)c3ccccc3)[C@H]2SC1(C)C | inactive | inactive | inactive | inactive | inactive | inactive | inactive | inactive | – | inactive | inactive | inactive | inactive | inactive | – | inactive | inactive | inactive | inactive | –
15 | CN1C(CSCC(F)(F)F)Nc2cc(Cl)c(S(N)(=O)=O)cc2S1(=O)=O (centres undefined) | inactive | inactive | inactive | inactive | inactive | inactive | inactive | inactive | inactive | inactive | inactive | inactive | inactive | inactive | inactive | – | inactive | – | – | inactive
16 | CC1CCCC(=O)C1=O (centres undefined) | inactive | inactive | inactive | inactive | inactive | inactive | – | inactive | – | – | inactive | inactive | – | – | – | inactive | – | inactive | inactive | inactive
